SRC1 TRFRET art: counter-screen for PPARgamma SRC-1 recruitment agonists: TR-FRET artefact; AID 1051; TR-FRET detection artefact counter-screen, emission ratio; active compounds read high; TR-FRET ratio at 8 µM; hit rate 0.34% among 99,000; in the data active = TR-FRET ratio above about 2300
PPARg SRC-3 ag: PPARgamma-driven SRC-3 recruitment agonism. activation, % at 8 µM. biochemical PPARgamma/SRC-3 coactivator recruitment assay. hit rate 0.26% among 200,000. AID 731; in the data active = activation above about 23%;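 also: 0% = DMSO and 100% = reference agonist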
Target sequence (P37231 whole entry, looked up): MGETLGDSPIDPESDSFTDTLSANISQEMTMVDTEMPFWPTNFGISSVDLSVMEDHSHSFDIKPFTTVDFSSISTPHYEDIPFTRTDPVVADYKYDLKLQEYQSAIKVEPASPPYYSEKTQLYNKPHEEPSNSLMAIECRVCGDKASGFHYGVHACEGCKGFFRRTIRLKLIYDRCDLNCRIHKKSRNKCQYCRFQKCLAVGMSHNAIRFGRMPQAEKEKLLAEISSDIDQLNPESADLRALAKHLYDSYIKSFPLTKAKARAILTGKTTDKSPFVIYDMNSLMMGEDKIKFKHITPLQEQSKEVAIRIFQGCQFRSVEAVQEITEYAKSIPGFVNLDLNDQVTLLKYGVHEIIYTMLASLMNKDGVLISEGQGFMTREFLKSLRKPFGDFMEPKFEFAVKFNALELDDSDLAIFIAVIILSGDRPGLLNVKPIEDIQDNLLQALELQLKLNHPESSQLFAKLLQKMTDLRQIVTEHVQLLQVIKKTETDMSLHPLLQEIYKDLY
PPARg SRC1 recr: promotes SRC-1 coactivator recruitment by human PPARgamma; hit rate 0.41% among 200,000; AID 631; activation, % at 8 µM; PPARgamma-SRC-1 coactivator recruitment biochemical assay; in the data active = activation above about 19%;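 also: 0% = DMSO and 100% = reference agonist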
SRC3 TRFRET art: TR-FRET artefact, counter-screen to PPARgamma/SRC-3 agonist assay; PPARgamma/SRC-3 format; active compounds read high; TR-FRET ratio at 8 µM; hit rate 0.39% among 99,000; AID 1048; in the data active = TR-FRET ratio above about 2000
SRC2 TRFRET art: flags TR-FRET format artefacts in PPARgamma SRC-2 recruitment agonist screen | AID 1049 | TR-FRET artefact counter-screen; active compounds read high | hit rate 0.4% among 200,000 | TR-FRET ratio at 8 µM; in the data active = TR-FRET ratio above about 2000
PPARg SRC2 recr: promotes SRC-2 coactivator recruitment by human PPARgamma; P37231; PPARgamma LBD-SRC-2 recruitment, biochemical; activation, % at 8 µM; hit rate 0.34% among 200,000;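 also: 0% = vehicle and 100% = reference agonist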
PPARg SRC2 ag: human PPARgamma SRC-2 recruitment agonism, confirmation; shares compounds with PPARg SRC-3 ag; AID 1297; activation, % at 8 µM; biochemical SRC-2 recruitment by PPARgamma; hit rate 52% among 790;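 also: 0% = vehicle alone and 100% = reference agonist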
PPARg SRC1 conf: human PPARgamma SRC-1 recruitment agonism, confirmation. shares compounds with PPARg SRC-3 ag. PPARgamma–SRC-1 coactivator recruitment biochemical assay. activation, % at 8 µM. hit rate 43% among 790; in the data active = activation above about 20%;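 also: 0% = vehicle wells and 100% = reference agonist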
PPARg SRC3 conf: confirmation of agonists of SRC-3 recruitment by human PPARgamma. AID 1301. hit rate 29% among 790. activation, % at 8 µM. shares compounds with PPARg SRC-3 ag. biochemical PPARgamma-SRC-3 coactivator recruitment, agonist mode; in the data active = activation above about 24%;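 also: 0% = vehicle wells and 100% = reference agonist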
Active calls of the source: *; nt = not tested or not shown. Hits are enriched below; roughly 0.84% of the tested compounds scored in any of these assays. Rule as the data show it, unless noted: active = activation above about 22%; inactive = the rest.

SMILES | SRC1 TRFRET art | PPARg SRC-3 ag | PPARg SRC1 recr | SRC3 TRFRET art | SRC2 TRFRET art | PPARg SRC2 recr | PPARg SRC2 ag | PPARg SRC1 conf | PPARg SRC3 conf
Cn1c(=O)cc(SCC(=O)N2CCN(c3ccccc3)CC2)c2ccccc21 | nt | 40.4* | 33.7* | nt | 2466* | 46.6* | 40.0* | 27.6* | 28.9*
CCn1c(=O)cc(SCC(=O)Nc2cccnc2)c2ccccc21 | nt | 26.6* | 19.4* | nt | 2082* | 44.5* | 30.8* | 19.8* | 18.2
COc1cc(-c2nnc(SCC(=O)N3c4ccccc4Sc4ccccc43)o2)cc(OC)c1OC | nt | 6.8 | 1.5 | nt | 1583 | -2.8 | nt | nt | nt
CC(=O)NC1=NC(=O)/C(=C/c2cc(C)n(-c3cccc(C(=O)O)c3)c2C)S1 | 2073 | 1.7 | -0.5 | 1697 | 1638 | 4.6 | nt | nt | nt
O=C(c1cccc2ccccc12)C1CCCN(C(=O)c2ccc(N3CCOCC3)cc2)C1 (centres undefined) | 1701 | 2.7 | 8.6 | 1532 | 1511 | 1.1 | nt | nt | nt
Cc1nnc(N2C(=O)C(O)=C(C(=O)c3ccco3)C2c2ccc(C(C)(C)C)cc2)s1 (centres undefined) | nt | 42.3* | 30.6* | nt | 2126* | 28.2* | 38.7* | 31.0* | 25.3*
S=c1[nH]c(-c2ccccc2)cn1/N=C/c1ccc(Br)cc1 | 1927 | 25.8* | 29.9* | 1662 | 1402 | 13.3 | 12.1 | 15.6 | 14.9
CCOc1ccccc1N1CCN(c2nc(N)c(C#N)c(CC#N)c2C#N)CC1 | nt | 29.4* | 7.9 | nt | 1666 | 16.4 | 2.6 | 1.4 | 1.7
Cc1cc(=S)c2cccc(C)c2[nH]1 | 2464* | 20.2 | 16.5 | 2209* | 2155* | 22.2* | 1.7 | 2.8 | 2.1
COc1ccc(C(=O)COC(=O)CCc2nc3ccccc3[nH]c2=O)cc1Br | 1714 | 5.2 | -2.0 | 1652 | 1789 | -1.6 | nt | nt | nt
COc1cc([N+](=O)[O-])ccc1NC(=O)CN1CCN(C(=O)c2ccco2)CC1 | 1964 | 7.3 | 6.7 | 1647 | 1751 | -1.4 | nt | nt | nt
COc1ccc2nc(SCc3cccnc3)c(C#N)cc2c1 | nt | 69.2* | 82.6* | nt | 1517 | 9.4 | 53.0* | 42.0* | 33.1*
CCN(CC)CCNC(=S)N1CCn2c(nc3ccccc32)C1 | 1634 | 6.8 | 2.5 | 1662 | 1601 | 6.2 | nt | nt | nt
COC(=O)CNc1n[nH]c(=S)[nH]c1=O | nt | 156.0* | 99.8* | nt | 4234* | 120.7* | 118.7* | 86.2* | 82.2*
O=c1c2oc3ccccc3c2[nH]c(=S)n1-c1ccc(F)cc1 | 2641* | 13.3 | 16.4 | 2296* | 2177* | 26.0* | 13.0 | 4.7 | 8.8
C=CCn1c(=S)[nH]c2scc(-c3cccs3)c2c1=O | 3938* | 42.4* | 68.0* | 3585* | 3332* | 76.1* | 77.8* | 55.5* | 47.5*
CCOC(=O)CC(=O)N/N=C/c1c(N)n(C)c(=O)n(C)c1=O | 1799 | 0.9 | -16.7 | 1713 | 1410 | -10.2 | nt | nt | nt
CCn1c(=O)cc(SCC(=O)N2CCCCC2)c2ccccc21 | nt | 52.2* | 43.7* | nt | 2691* | 48.4* | 37.5* | 22.9* | 25.6*
COc1ccc(C(CC(=O)Nc2ccc(Cl)cc2F)NC(=O)C(F)(F)F)cc1 (centres undefined) | nt | 8.3 | 18.7* | nt | 1618 | 2.3 | 4.5 | 3.6 | 4.5
Cc1ccc(C)c(NS(=O)(=O)c2cc(C(=O)N3CCCC3)ccc2Cl)c1 | 1977 | 6.4 | -1.3 | 1496 | 1723 | 0.2 | nt | nt | nt
CSc1ccccc1-c1n[nH]c(=S)o1 | 4008* | 44.5* | 69.5* | 3610* | 3652* | 95.6* | 50.5* | 33.0* | 34.1*
Cc1cc(C)n(C(=O)CCCn2nc(C)c([N+](=O)[O-])c2C)n1 | 1834 | 2.0 | -6.2 | 1291 | 1432 | -2.4 | nt | nt | nt
CCOC(=O)CCCNC(=O)COC(=O)c1cccc(F)c1 | 1626 | 1.9 | 3.3 | 1612 | 1560 | 14.4 | nt | nt | nt
Nc1ccc2c(c1)Nc1ccccc1CC2 | 1864 | 12.4 | 10.5 | 1591 | 1501 | 8.0 | nt | nt | nt
CC(Cc1n[nH]c(=S)o1)c1ccccc1 (centres undefined) | 1951 | -0.9 | 0.2 | 1437 | 1603 | 0.0 | nt | nt | nt
O=C(CCSc1nnc2ccc3ccccc3n12)Nc1ccc(F)cc1 | nt | 32.5* | 9.9 | nt | 1920 | 17.2 | 29.4* | 24.0* | 19.5

Screening data as filed in PubChem.
